Source: PubChem BioAssay AID1159580 (chemical genetic matrix, 2015)
Where “and” joins values, the source holds several entries; their conditions need not be identical. Equal values may be shown once. In all, about 5,500 compounds went through this assay and about 2,000 (36%) were called active. Not shown: some 18% with an inconclusive outcome. Cut-off read from the data, not from the text of the source: active = normalized growth mostly below about 0.91 (no sharp cut-off); inconclusive = no clear call, values can overlap the other calls; inactive = mostly above about 0.92. Some of the results follow.

Assay: chemical genetic growth profiling, strain panel (AID 1159580);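 note: tested at 20 µM; growth read once vehicle control cultures reached saturation at 30 °C; 1 = growth at the plate median or of vehicle wells; lower values mean less growth of the strain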
Conditions: S. cerevisiae deletion strains, growth OD
[1] = locus YMR307W, strain GAS1, stronger effect = lower value
[2] = locus YPL055C, strain LGE1, stronger effect = lower value

Measured: normalized growth

CC(N)Cc1c[nH]c2ccc(O)cc12 (centres undefined)
inactive: locus YAL013W, strain DEP1, stronger effect = lower value 1.02 | locus YAL040C, strain CLN3, stronger effect = lower value 1 | locus YCL061C, strain MRC1 (second series), stronger effect = lower value 1 | locus YDR363W, strain ESC2, stronger effect = lower value 1.03 | locus YER002W, strain NOP16, stronger effect = lower value 1 | [1] 1 | locus YNL153C, strain GIM3, stronger effect = lower value 1.01 | locus YNL175C, strain NOP13, stronger effect = lower value 1.01 | locus YNL197C, strain WHI3, stronger effect = lower value 1.04 | locus YNL224C, strain SQS1, stronger effect = lower value 1.02 | locus YOR083W, strain WHI5 (second series), stronger effect = lower value 1.01 | [2] 1.01

CC[C@@H](CO)NCCN[C@@H](CC)CO
inactive: locus YAL021C, strain ccr4, stronger effect = lower value 1.01 | locus YAL026C, strain drs2, stronger effect = lower value 1 | locus YAL030W, strain snc1, stronger effect = lower value 1.01 | locus YBL061C, strain skt5, stronger effect = lower value 1.02 | locus YBR009C, strain hhf1, stronger effect = lower value 1 | locus YBR021W, strain FUR4, stronger effect = lower value 1.02 | locus YBR023C, strain chs3, stronger effect = lower value 1.04 | locus YBR171W, strain sec66, stronger effect = lower value 1.02 | locus YBR229C, strain ROT2, stronger effect = lower value 1.01 | locus YBR231C, strain swc5, stronger effect = lower value 0.968 | locus YBR279W, strain paf1, stronger effect = lower value 1.02 | locus YCL011C, strain gbp2, stronger effect = lower value 1.03 | locus YCL016C, strain dcc1, stronger effect = lower value 1.04 | locus YCL029C, strain bik1, stronger effect = lower value 1 | locus YCL061C, strain MRC1, stronger effect = lower value 1.03 | locus YCL069W, strain vba3, stronger effect = lower value 1 | locus YCR088W, strain abp1, stronger effect = lower value 1.01 | locus YDL005C, strain med2, stronger effect = lower value 1 | locus YDL035C, strain GPR1, stronger effect = lower value 1.02 | locus YDL040C, strain nat1, stronger effect = lower value 1 | locus YDL074C, strain BRE1, stronger effect = lower value 1.04 | locus YDL101C, strain DUN1, stronger effect = lower value 1.02 | locus YDL134C, strain PPH21, stronger effect = lower value 1.02 | locus YDL185W, strain tfp1, stronger effect = lower value 1 | locus YDL192W, strain arf1, stronger effect = lower value 1 | locus YDR001C, strain nth1, stronger effect = lower value 1.01 | locus YDR069C, strain doa4, stronger effect = lower value 0.996 | locus YDR101C, strain arx1, stronger effect = lower value 0.987 | locus YDR137W, strain rgp1, stronger effect = lower value 1.01 | locus YDR150W, strain NUM1, stronger effect = lower value 1 | locus YDR159W, strain sac3, stronger effect = lower value 0.959 | locus YDR162C, strain NBP2, stronger effect = lower value 1.01 | locus YDR195W, strain ref2 0.964 | locus YDR297W, strain sur2, stronger effect = lower value 1.02 | locus YDR318W, strain mcm21, stronger effect = lower value 1.01 | locus YDR334W, strain swr1, stronger effect = lower value 1.01 | locus YDR335W, strain msn5, stronger effect = lower value 1.01 | locus YDR388W, stronger effect = lower value 1 | locus YDR392W, strain spt3, stronger effect = lower value 0.985 | locus YDR502C, strain sam2, stronger effect = lower value 1.03 | locus YEL003W, strain gim4, stronger effect = lower value 0.999 | locus YEL037C, strain rad23, stronger effect = lower value 1.01 | locus YEL061C, strain CIN8 (second series), stronger effect = lower value 1.01 | locus YEL061C, strain CIN8, stronger effect = lower value 1.01 | locus YER015W, strain faa2, stronger effect = lower value 1.01 | locus YER016W, strain bim1, stronger effect = lower value 0.985 | locus YER110C, stronger effect = lower value 1.01 | locus YER111C, strain swi4, stronger effect = lower value 1.01 | locus YER155C, strain BEM2 (second series), stronger effect = lower value 0.999 | locus YER155C, strain BEM2, stronger effect = lower value 1.01 | locus YER167W, strain BCK2, stronger effect = lower value 1.01 | locus YFR010W, strain ubp6, stronger effect = lower value 1 | locus YGL078C, strain dbp3, stronger effect = lower value 1 | locus YGL086W, strain mad1, stronger effect = lower value 0.988 | locus YGL167C, strain pmr1, stronger effect = lower value 1.01 | locus YGL173C, strain kem1, stronger effect = lower value 1.01 | locus YGL227W, strain vid30, stronger effect = lower value 1.02 | locus YGL240W, strain doc1, stronger effect = lower value 0.995 | locus YGL248W, strain PDE1, stronger effect = lower value 1.02 | locus YGL253W, strain hxk2, stronger effect = lower value 0.999 | locus YGR078C, strain PAC10, stronger effect = lower value 1.01 | locus YGR135W, strain pre9, stronger effect = lower value 1.04 | locus YGR229C, strain SMI1, stronger effect = lower value 1.02 | locus YGR252W, strain gcn5, stronger effect = lower value 1.04 | locus YHR013C, strain ard1, stronger effect = lower value 1.04 | locus YHR027C, strain rpn1, stronger effect = lower value 1 | locus YHR030C, strain SLT2, stronger effect = lower value 1 and 1.04 | locus YHR079C, strain IRE1 (second series), stronger effect = lower value 0.987 | locus YHR079C, strain IRE1, stronger effect = lower value 1.04 | locus YHR094C, strain hxt1, stronger effect = lower value 1.01 | locus YHR129C, strain ARP1, stronger effect = lower value 1.02 | locus YHR142W, strain chs7, stronger effect = lower value 1.02 | locus YHR200W, strain rpn10, stronger effect = lower value 1 | locus YIL066C, strain RNR3, stronger effect = lower value 1.01 | locus YIL073C, strain SPO22, stronger effect = lower value 1.02 | locus YIL125W, strain kgd1, stronger effect = lower value 1 | locus YIR030C, strain dcg1, stronger effect = lower value 1 | locus YJL092W, strain hpr5, stronger effect = lower value 1.02 | locus YJL095W, strain BCK1 (second series), stronger effect = lower value 1.02 | locus YJL095W, strain BCK1, stronger effect = lower value 1.03 and 1.02 | locus YJL115W, strain asf1, stronger effect = lower value 1.01 | locus YJL129C, strain trk1, stronger effect = lower value 1.02 | locus YJL134W, strain LCB3, stronger effect = lower value 1.02 | locus YJL154C, strain vps35, stronger effect = lower value 1 | locus YJL164C, strain tpk1, stronger effect = lower value 1.02 | locus YJL166W, strain qcr8, stronger effect = lower value 1.05 | locus YJL168C, strain set2, stronger effect = lower value 1.03 | locus YJL187C, strain SWE1 (second series), stronger effect = lower value 1.01 | locus YJL187C, strain SWE1, stronger effect = lower value 1 | locus YJR043C, strain POL32, stronger effect = lower value 1.01 | locus YJR066W, strain TOR1, stronger effect = lower value 0.909 | locus YKL009W, strain mrt4, stronger effect = lower value 0.996 | locus YKL068W, stronger effect = lower value 0.994 | locus YKL085W, strain MDH1 (second series), stronger effect = lower value 1 | locus YKL085W, strain MDH1, stronger effect = lower value 1 | locus YKL160W, strain elf1, stronger effect = lower value 1.05 | locus YKR001C, strain vps1, stronger effect = lower value 0.991 | locus YKR026C, strain gcn3, stronger effect = lower value 1.01 | locus YKR091W, strain srl3, stronger effect = lower value 1.01 | locus YLL001W, strain dnm1, stronger effect = lower value 1.05 | locus YLL026W, stronger effect = lower value 1.01 | locus YLL041C, strain sdh2, stronger effect = lower value 1 | locus YLR027C, strain aat2, stronger effect = lower value 0.992 | locus YLR039C, strain RIC1, stronger effect = lower value 1.1 | locus YLR058C, strain SHM2, stronger effect = lower value 1.02 | locus YLR102C, strain apc9, stronger effect = lower value 1 | locus YLR113W, strain HOG1, stronger effect = lower value 1.1 | locus YLR221C, strain rsa3, stronger effect = lower value 1.05 | locus YLR258W, strain gsy2, stronger effect = lower value 1.02 | locus YLR262C, strain YPT6 (second series), stronger effect = lower value 1.03 | locus YLR262C, strain YPT6, stronger effect = lower value 1.05 | locus YLR268W, strain sec22, stronger effect = lower value 0.988 | locus YLR320W, strain mms22, stronger effect = lower value 1.07 | locus YLR330W, strain CHS5, stronger effect = lower value 1.01 | locus YLR342W, strain FKS1 (second series), stronger effect = lower value 1.05 | locus YLR342W, strain FKS1, stronger effect = lower value 1.02 | locus YLR357W, strain rsc2, stronger effect = lower value 0.986 | locus YLR370C, strain arc18, stronger effect = lower value 1.02 | locus YLR371W, strain rom2, stronger effect = lower value 1.01 | locus YLR384C, strain iki3, stronger effect = lower value 1.02 | locus YLR418C, strain cdc73, stronger effect = lower value 1.01 | locus YML016C, strain PPZ1, stronger effect = lower value 1.01 | locus YML032C, strain rad52, stronger effect = lower value 1.01 | locus YML120C, strain ndi1, stronger effect = lower value 1.03 | locus YML124C, strain tub3, stronger effect = lower value 0.998 | locus YMR058W, strain fet3, stronger effect = lower value 1.01 | locus YMR078C, strain ctf18, stronger effect = lower value 1.01 | locus YMR125W, strain sto1, stronger effect = lower value 1 | locus YMR129W, stronger effect = lower value 1 | locus YMR205C, strain PFK2, stronger effect = lower value 1.05 | locus YMR223W, strain ubp8, stronger effect = lower value 1.02 | locus YMR231W, strain pep5, stronger effect = lower value 1 | locus YMR263W, strain SAP30, stronger effect = lower value 1.02 | [1] 1.01 | locus YNL067W, strain RPL9B, stronger effect = lower value 1.01 | locus YNL071W, strain lat1, stronger effect = lower value 1.02 | locus YNL183C, strain NPR1, stronger effect = lower value 1 | locus YNL209W, strain ssb2, stronger effect = lower value 1.02 | locus YNL233W, strain BNI4, stronger effect = lower value 1.02 | locus YNL248C, strain rpa49, stronger effect = lower value 0.996 | locus YNL250W, strain rad50, stronger effect = lower value 0.992 | locus YNL271C, strain bni1, stronger effect = lower value 0.995 | locus YNL298W, strain CLA4, stronger effect = lower value 1.02 | locus YNL307C, strain MCK1, stronger effect = lower value 1 | locus YNL322C, strain KRE1 (second series), stronger effect = lower value 1.04 | locus YNL322C, strain KRE1, stronger effect = lower value 1.01 | locus YNR049C, strain mso1, stronger effect = lower value 1.02 | locus YNR052C, strain pop2, stronger effect = lower value 1 | locus YOL006C, strain TOP1, stronger effect = lower value 1.01 | locus YOL012C, strain htz1 0.915 | locus YOL147C, strain pex11, stronger effect = lower value 0.997 | locus YOR001W, strain rrp6, stronger effect = lower value 0.99 | locus YOR061W, strain CKA2, stronger effect = lower value 1.01 | locus YOR069W, strain VPS5, stronger effect = lower value 1.01 | locus YOR070C, strain gyp1, stronger effect = lower value 1.01 | locus YOR080W, strain dia2, stronger effect = lower value 1 | locus YOR083W, strain WHI5, stronger effect = lower value 1.07 | locus YOR106W, strain vam3, stronger effect = lower value 1.04 | locus YOR136W, strain idh2, stronger effect = lower value 0.995 | locus YOR144C, strain elg1, stronger effect = lower value 0.996 | locus YOR184W, strain ser1, stronger effect = lower value 1.03 | locus YOR231W, strain MKK1, stronger effect = lower value 1.07 | locus YOR265W, strain rbl2, stronger effect = lower value 1.01 | locus YOR270C, strain vph1, stronger effect = lower value 1.04 | locus YOR290C, strain snf2, stronger effect = lower value 0.986 | locus YOR316C, strain cot1, stronger effect = lower value 1 | locus YPL051W, strain arl3, stronger effect = lower value 1 | [2] 1.03 | locus YPL078C, strain atp4, stronger effect = lower value 1.02 | locus YPL106C, strain sse1, stronger effect = lower value 1.03 | locus YPL240C, strain hsp82, stronger effect = lower value 1.02 | locus YPL256C, strain CLN2, stronger effect = lower value 1.03 | locus YPR119W, strain clb2, stronger effect = lower value 1 | locus YPR141C, strain kar3, stronger effect = lower value 1.01 | locus YPR163C, strain tif3, stronger effect = lower value 0.989 | locus YPR167C, strain met16, stronger effect = lower value 1 | strain wtn01, stronger effect = lower value 1
